Most compounds without a hit are left out; they make up all but 19% or so of the library.
HT1080-NT tox – kills 2HG-producing HT-1080-NT fibrosarcoma cells; 360,000 tested, 1.6% active; HT-1080-NT fibrosarcoma viability, CellTiter-Glo ATP luminescence, 48 h; Potency, µM (titrated, usually from 46.1 µM), without a hit: top-dose activity, negative = less viability, usual class: cytotoxic;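 further: NT is the 2HG producing partner of a matched IDH1 knockdown line; 0% = DMSO-treated cells and -100% = media-only wells without cells; nearly all actives have a fitted effect of over 55% in size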
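Fibrosarcoma NT cells, 750 per well in 5% FBS RPMI, were exposed to compound for 48 hours. Viability: CellTiter-Glo luminescence.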
DT40 TDP1 CPT – growth inhibition of DT40 Tdp1-/-;hTDP1 cells with camptothecin (screen for TDP1 inhibitors); Potency, µM (titrated, usually from 46.2 µM), for the others: at the highest dose activity change, negative = growth inhibition, hits mostly inhibitors; chicken DT40 Tdp1-/-;hTDP1 cells + 20 nM CPT, ATP luminescence, 48 h; 420,000 tested, 12% active; AID 686979; further: nearly all actives have a fitted effect of over 55% in size
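Cell growth measured by CellTiter-Glo luminescence after a minimum 48 h, 37 C compound exposure with 20 nM CPT in Tdp1-knockout DT40 cells stably expressing hTDP1, seeded 400/well; qHTS titration format.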
TDP1 cell noCPT – qHTS for Inhibitors of human tyrosyl-DNA phosphodiesterase 1 (TDP1): qHTS in cells in absence of CPT. Potency, µM (top dose mostly 46.2 µM), without a hit: top-dose activity change, negative = growth inhibition, actives largely listed as inhibitors. 420,000 tested, 15% active. DT40 Tdp1-/- hTDP1 cells, no CPT, ATP luminescence, 48 h; further: nearly all actives have a fitted effect of over 55% in size
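Stably hTDP1-transfected Tdp1-null chicken DT40 cells were treated with library compounds minus camptothecin and grown for at least 48 hr at 37 °C, after which cellular ATP was quantified by luminescence.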
HT1080 IDH1KD tx – kills HT-1080 cells with IDH1 knockdown; 360,000 tested, 2% active; AID 686971; HT-1080 IDH1 knockdown viability, ATP luminescence, 48 h; Potency, µM (titrated, usually from 46.1 µM), for the others: at the top dose activity, negative = toxicity, hits mostly cytotoxic;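 further: 0% = DMSO wells and -100% = cell-free medium wells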
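Cytotoxicity counter-line: IDH1KD HT-1080, 48 h, CellTiter-Glo. Curves classed by r2, magnitude and activity.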
KB-3-1 tox – kills parental KB-3-1 adenocarcinoma cells; KB-3-1 viability, CellTiter-Glo ATP luminescence, 72 h; Potency, µM (top dose mostly 46.1 µM), most hits filed as cytotoxic; AID 1347075; 400,000 tested, 1.4% active; further: nearly all actives have a fitted effect of over 60% in size
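Cytotoxicity in the drug-sensitive parental line KB-3-1 was scored as loss of CellTiter-Glo luminescence following 72 h incubation with compound. Values come from curve fitting of normalized concentration-response data.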
KB-V1 MDR tox – kills drug-selected multidrug resistant KB-V1 cells. AID 1347076. KB-V1 MDR cells viability, CellTiter-Glo, 72 h. 400,000 tested, 3.4% active. Potency, µM (doses to about 46.1 µM), usual class: cytotoxic; further: nearly all actives have a fitted effect of over 60% in size
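KB-V1 cells (P-gp-expressing MDR subline of KB-3-1) in phenol-red-free DMEM with 10% FBS were exposed to library compounds over a concentration series for 72 h at 37 degrees C. Viability read by CellTiter-Glo luminescence; concentration-effect curves fitted after normalization.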
Starred values were filed as active, the others as inactive; i = inactive; ? = inconclusive; . = no result given; [ ] = another dose, or the depositor's remark. The call rests on the fitted dose curve; in most records, active means well fitted curve in the direction sought with a large enough effect; inconclusive means small, poorly fitted or top-dose-only effect, or another doubt; inactive means no such curve, though single readings can be large; an effect the other way counts as inactive or inconclusive. Unless noted, on the % scale 0 is the no-effect control and ±100 the full control effect; potency means the concentration at half of the fitted maximal effect.

SMILES	HT1080-NT tox	DT40 TDP1 CPT	TDP1 cell noCPT	HT1080 IDH1KD tx	KB-3-1 tox	KB-V1 MDR tox
COc1cc(=O)n2c(c1C(=O)N(C)Cc1ccsc1)CCN(Cc1c(C)nn(C)c1Cl)CC2	.	5%	-5%	.	.	.
Cc1cc2c(cc1S(=O)(=O)N1CCN(c3ccccc3)CC1)OCCN2C	-3%	7.3µM*	-26%	-7%	i	i
COc1ccccc1NS(=O)(=O)c1cc(NC(=O)CNC(=O)c2ccccc2)ccc1C	-3%	-25%	-21%	0%	i	i
Fc1ccc(-n2cc(-c3ccccc3)c3c(=S)nc[nH]c32)cc1	-29%	?	?	?	18µM*	i
Cc1ccc(N2CC(NC(=O)C3CCCC3)CC2=O)cc1 (centres undefined)	.	-18%	-12%	.	.	.
COc1cc(C(=O)NC2CCCCC2)ccc1OCc1ccc(Cl)cc1Cl	0%	-26%	-18%	13%	i	?
O=[N+]([O-])c1cccc(C=NN=C2c3ccccc3-c3ccccc32)c1	-2%	-16%	-14%	14%	i	21µM*
CN(C)c1ccc(S(=O)(=O)N2CCCCC2)cc1NC(=O)CCNC(=O)c1ccc(Cl)cc1	-1%	-20%	-6%	-2%	i	21µM*
Cc1ccc(NCCC(=O)c2cccc([N+](=O)[O-])c2)c(C)c1	?	8.2µM*	10µM*	?	i	i
O=[N+]([O-])c1cccc(/C=N\N=C2c3ccccc3-c3ccccc32)c1O	3%	?	16µM*	6%	?	18µM*
Cn1c(SCC(=O)Nc2ccccc2C(F)(F)F)nc2c(c1=O)SCC2	?	16µM*	10µM*	-16%	?	?
CNC(=S)N1CCN(c2ccc(Cl)c(Cl)c2)CC1	-18%	23µM*	16µM*	-21%	i	?
COc1ccccc1NS(=O)(=O)c1cc(C(=O)N2CCCC2)ccc1F	1%	15%	-1%	-7%	i	i
Cc1cc(=O)c2c(o1)C(=O)c1occc1C2=O	-1%	18µM*	15µM*	-2%	i	i
COc1ccc(-n2c(=O)c(-c3cccs3)nc3cncnc32)cc1	.	9%	12%	.	.	.
CCOc1ccccc1C(=O)N1CC(=O)Nc2ccc(Cl)cc2C1c1ccccc1 (centres undefined)	.	21µM*	?	.	i	i
C[C@H]1CN([C@@H](C)CO)S(=O)(=O)c2ccc(C#CC3CC3)cc2O[C@@H]1CN(C)S(C)(=O)=O	12%	-27%	?	-1%	i	i
Cc1ccc(OCc2cc(C(=O)NC(C)Cc3cnccn3)no2)cc1C (centres undefined)	8%	?	?	9%	i	?
O=C(Cn1nnc(-c2ccc(F)cc2)n1)NC(=O)NC1CCCCC1	0%	?	?	-21%	i	i
CC1=C(C(=O)OCCNC(=O)c2ccccc2O)C(c2ccccc2[N+](=O)[O-])C(C(=O)OCC2CCCO2)=C(C)N1 (centres undefined)	-26%	18µM*	18µM*	?	?	i
COc1ccccc1CNC(=O)COC(=O)COc1ccccc1F	-1%	-21%	5%	-2%	i	i
COc1cccc(Nc2ncc3nc(-c4ccccc4)c(=O)n(C[C@H]4CCCO4)c3n2)c1	.	-4%	?	.	.	.
CCC(=O)c1ccc(N2CCN(C(=O)c3cccs3)CC2)c(F)c1	-1%	?	21µM*	-1%	i	i
COC(=O)C[C@@H]1C[C@H]2c3cc(NS(=O)(=O)c4ccccc4)ccc3O[C@H]2[C@@H](CO)O1	10%	0%	-6%	1%	i	i
N#Cc1ccc(Cl)cc1NC(=O)CSc1cccc[n+]1[O-]	-1%	?	23µM*	0%	i	i
SMILES	HT1080-NT tox	DT40 TDP1 CPT	TDP1 cell noCPT	HT1080 IDH1KD tx	KB-3-1 tox	KB-V1 MDR tox
Cc1c(CCC(=O)NCCc2ccc(Cl)cc2)c(=O)oc2c(C)c(O)ccc12	.	?	-20%	.	i	i
CCCc1nnc(NC(=O)CCC(=O)N2CCC(Cc3ccccc3)CC2)s1	-5%	26µM*	21µM*	-3%	i	i
Cc1cc(C)cc(N(C(=O)CCC(=O)Nc2cc(C)on2)C(C(=O)NC2CCCC2)c2ccco2)c1 (centres undefined)	-2%	?	21µM*	-3%	i	i
Cc1cccc(NCc2nnc3n2CCCCC3)c1C	.	-26%	?	.	i	i
CCOCCn1ccc2c(OCC(=O)Nc3ccccc3F)cccc2c1=O	-5%	?	?	-1%	i	i
NC(=O)c1c(NC(=O)c2ccncn2)sc2c1CCCC2	.	.	.	.	?	i
CC(Sc1nnc(Cc2ccccc2)o1)C(=O)NC1(C#N)CCCCC1 (centres undefined)	10%	-4%	-30%	7%	i	i
COc1ccc2c(Cl)cc(NC(=O)Nc3c(C)cccc3C)nc2c1	2%	13µM*	18µM*	3%	i	i
CSc1nnc(CCNC(=O)c2ccc(-c3cccc(F)c3)cc2)n1-c1ccc(F)cc1	.	9%[9.04 µM]	-14%	.	.	.
Cc1ccc(S(=O)(=O)NCc2ccccc2)cc1C(=O)N1CCN(c2ccccc2)CC1	-3%	?	?	1%	15µM*	?
O=C(OCc1ccccc1)N1CCCCC1c1c(Cl)cccc1Br (centres undefined)	-18%	?	?	?	i	i
CCc1nnc(NC(=O)Cc2ccc(OC)cc2)s1	26%	11%	-4%	10%	i	i
CCn1c(-c2ccc(C)cc2)n[nH]c1=S	-2%	21µM*	?	-1%	?	18µM*
O=C(/C=C/c1cccc([N+](=O)[O-])c1)NC(=S)Nc1cccc(NC(=O)c2ccccc2Cl)c1	?	15µM*	13µM*	?	16µM*	?
CCCCSc1nc2sc3c(c2c(=O)n1-c1ccc(C)cc1)CCN(C)C3	?	16µM*	15µM*	?	?	i
Cc1ccccc1C1=C/C(=C(\SS/C(C(=O)c2ccc(OCC(=O)O)c(Cl)c2Cl)=C2\C=C(c3ccccc3C)SS2)C(=O)c2ccc(OCC(=O)O)c(Cl)c2Cl)SS1	-14%	5%	13%	-13%	i	?
CCN(CC)S(=O)(=O)c1ccc(N2CCOCC2)c(NC(=O)COc2ccccc2C#N)c1	-3%	?	3%	-3%	i	i
O=C(NCCN1CCC(n2c(=O)[nH]c3ccccc32)CC1)c1ccccc1Cl	5%	?	?	16%	i	?
CC(C)C[C@H](NC(=O)c1nc[nH]c1C(=O)NCc1ccccc1)C(=O)OC(C)(C)C	-3%	?	?	-26%	i	i

High-throughput results as filed in PubChem BioAssay.
